Measured values reported in PubChem BioAssay (EPA / NIEHS).
Inconclusive results are not listed. The source made the active and inactive calls. Rule for the calls, unless noted: active = hit-call score of the fitted dose curve at least 0.9, where 1 is the maximum; inconclusive = response in the unintended direction; inactive = score below 0.9.

Assays:
[1] = ATG_BRE_CIS: Attagene CIS-FACTORIAL HepG2 Assay for human Bone Morphogenetic Protein (BMP) Response Element (BRE) (AID 2282933; active = hit-call score of the fitted dose curve at least 0.9, where 1 is the maximum; inactive = score below 0.9); settings: HepG2 BMP response element reporter, Attagene transcription factor profiling; actives raise or lower the signal
Procedure, shortened: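 Read-out: reporter mRNA induction quantified by RT-PCR and capillary electrophoresis after 24 h chemical exposure of transfected HepG2 cells. Endogenous factor activity on the BMP response element; gain or loss fitted against DMSO baseline.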

[2] = ATG_E_Box_CIS: Attagene CIS-FACTORIAL HepG2 Assay for human Enhancer Box (E-box) (AID 2282936; active = hit-call score of the fitted dose curve at least 0.9, where 1 is the maximum; inactive = score below 0.9); settings: HepG2 E-box cis-reporter transcription, actives raise or lower the signal
Procedure, shortened: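 Fluorescent reporter fragments separated by capillary electrophoresis gave the signal; mRNA came from HepG2 cells transfected with cis-element reporters and treated 24 h. Curves fitted bidirectionally relative to DMSO controls.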

[3] = ATG_GRE_CIS: Attagene CIS-FACTORIAL HepG2 Assay for human Glucocorticoid Response Elements (GRE) (AID 2282947; active = hit-call score of the fitted dose curve at least 0.9, where 1 is the maximum; inactive = score below 0.9); settings: HepG2 GRE cis-reporter, Attagene multiplex mRNA; actives raise or lower the signal
Procedure, shortened: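 Multiplexed cis-reporter mRNA induction, HepG2, 24 h post-dose. RT-PCR, FAM-labelled, HpaI-digested amplicons by CE. Bidirectional fit vs DMSO.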

[4] = ATG_PPRE_CIS: Attagene CIS-FACTORIAL HepG2 Assay for human Peroxisome Proliferator-activated Response Element (PPRE) (AID 2282958; active = hit-call score of the fitted dose curve at least 0.9, where 1 is the maximum; inactive = score below 0.9); settings: HepG2 PPRE cis-element reporter, Attagene transcription factor profiling; actives raise or lower the signal
Procedure, shortened: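 DMSO served as negative control and baseline for bidirectional curve fitting. Signal came from PPRE-regulated reporter mRNA in HepG2 cells, measured 24 h post-dosing by RT-PCR, 6-FAM primer extension and capillary electrophoresis.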

[5] = ATG_Sox_CIS: Attagene CIS-FACTORIAL HepG2 Assay for human SRY-box transcription factor (SOX) (AID 2282960; active = hit-call score of the fitted dose curve at least 0.9, where 1 is the maximum; inactive = score below 0.9); settings: HepG2 Attagene cis-factorial SOX reporter, mRNA; actives raise or lower the signal
Procedure, shortened: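 Fluorescence-labelled cDNA fragments from reporter transcripts, sized by CE, give the signal. Cells: HepG2, transiently transfected with cis-regulated reporter units. Exposure 24 h; DMSO negative control; bidirectional curve fitting.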

[6] = ATG_SREBP_CIS: Attagene CIS-FACTORIAL HepG2 Assay for human Sterol Regulatory Element Binding (SREBP) (AID 2282962; active = hit-call score of the fitted dose curve at least 0.9, where 1 is the maximum; inactive = score below 0.9); settings: HepG2 Attagene cis-factorial SREBP reporter, mRNA; actives raise or lower the signal
Procedure, shortened: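 Endogenous factor activity is measured in HepG2 through multiplexed reporter units under cis-element control. Following a 24 h incubation, reporter transcripts are reverse-transcribed, PCR-amplified and sized by capillary electrophoresis; activity is fitted in both directions relative to DMSO.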

[7] = target: X-box-binding protein 1 (Homo sapiens) (UniProt P17861); experiment: ATG_Xbp1_CIS: Attagene CIS-FACTORIAL HepG2 Assay for human X-box Binding Protein 1 (XBP1) (AID 2282972; active = hit-call score of the fitted dose curve at least 0.9, where 1 is the maximum; inactive = score below 0.9); settings: HepG2 XBP1 cis-element reporter, Attagene multiplex; actives raise or lower the signal
Chain of X-box-binding protein 1 (Homo sapiens) (P17861 whole entry, looked up): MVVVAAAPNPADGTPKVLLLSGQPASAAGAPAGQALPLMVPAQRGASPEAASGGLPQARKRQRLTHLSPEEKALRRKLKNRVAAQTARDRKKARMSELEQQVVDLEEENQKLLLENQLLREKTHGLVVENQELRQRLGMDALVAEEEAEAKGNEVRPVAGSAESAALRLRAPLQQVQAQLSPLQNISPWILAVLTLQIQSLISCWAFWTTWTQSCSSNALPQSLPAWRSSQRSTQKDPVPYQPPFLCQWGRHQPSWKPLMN
Procedure, shortened: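 Multiplexed cis-reporter readout in transfected HepG2 liver cells. Exposure lasted 24 hours. Activity in either direction was fitted against DMSO as negative control and baseline.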

[8] = target: Hepatocyte nuclear factor 4-alpha (Homo sapiens) (UniProt P41235); experiment: ATG_HNF4a_TRANS: Attagene TRANS-FACTORIAL HepG2 Assay for human Hepatocyte Nuclear Factor 4 alpha (HNF4a) (AID 2282982); settings: HepG2 HNF4a transactivation reporter, mRNA readout
Chain of Hepatocyte nuclear factor 4-alpha (Homo sapiens) (P41235 whole entry, looked up): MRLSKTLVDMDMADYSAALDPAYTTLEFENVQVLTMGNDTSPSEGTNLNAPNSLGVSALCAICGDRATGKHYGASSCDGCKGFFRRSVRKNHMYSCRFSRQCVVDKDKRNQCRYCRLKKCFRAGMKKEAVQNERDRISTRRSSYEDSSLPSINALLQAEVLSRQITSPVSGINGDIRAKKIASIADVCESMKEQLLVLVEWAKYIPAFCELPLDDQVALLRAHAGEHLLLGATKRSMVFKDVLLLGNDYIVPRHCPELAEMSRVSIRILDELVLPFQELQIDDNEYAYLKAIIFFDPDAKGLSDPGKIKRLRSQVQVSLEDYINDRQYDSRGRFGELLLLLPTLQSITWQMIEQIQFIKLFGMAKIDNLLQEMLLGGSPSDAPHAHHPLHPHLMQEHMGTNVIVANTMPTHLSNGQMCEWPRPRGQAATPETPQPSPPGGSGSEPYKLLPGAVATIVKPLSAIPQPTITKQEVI
Procedure, shortened: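 Multiplexed reporter assay: transfected HepG2, 24 h exposure, total RNA → oligo(dT) RT → PCR → 6-FAM extension → HpaI digest → CE fluorescence. DMSO = negative control.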

[9] = target: Nuclear respiratory factor 1 (Homo sapiens) (UniProt Q16656); experiment: ATG_NRF1_CIS: Attagene CIS-FACTORIAL HepG2 Assay for human Nuclear Respiratory Factor 1 (NRF1) Orphan Gene (AID 2282987; active = hit-call score of the fitted dose curve at least 0.9, where 1 is the maximum; inactive = score below 0.9); settings: HepG2 NRF1 cis-element reporter, Attagene multiplex; actives raise or lower the signal
Chain of Nuclear respiratory factor 1 (Homo sapiens) (Q16656 whole entry, looked up): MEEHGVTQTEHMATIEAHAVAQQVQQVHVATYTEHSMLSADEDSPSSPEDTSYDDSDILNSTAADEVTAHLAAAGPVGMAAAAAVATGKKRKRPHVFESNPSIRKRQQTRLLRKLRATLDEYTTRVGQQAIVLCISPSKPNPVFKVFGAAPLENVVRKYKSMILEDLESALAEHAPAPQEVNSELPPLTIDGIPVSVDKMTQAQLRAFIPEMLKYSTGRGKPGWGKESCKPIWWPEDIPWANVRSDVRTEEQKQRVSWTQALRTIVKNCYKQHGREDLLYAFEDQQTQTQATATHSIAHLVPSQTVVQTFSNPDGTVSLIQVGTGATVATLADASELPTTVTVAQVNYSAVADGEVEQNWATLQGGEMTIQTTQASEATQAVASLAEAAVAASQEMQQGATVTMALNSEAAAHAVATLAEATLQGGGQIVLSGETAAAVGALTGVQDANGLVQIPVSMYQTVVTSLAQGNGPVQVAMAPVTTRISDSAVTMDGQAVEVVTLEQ
Procedure, shortened: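 Reporter mRNA induction or loss in HepG2 cells after 24 h dosing; cis-regulated reporter constructs report endogenous transcription-factor activity. Quantified by RT-PCR/capillary electrophoresis fluorescence, DMSO-referenced.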

[10] = ATG_NFI_CIS: Attagene CIS-FACTORIAL HepG2 Assay for human Nuclear Factor I (NFI) (AID 2282989; active = hit-call score of the fitted dose curve at least 0.9, where 1 is the maximum; inactive = score below 0.9); settings: HepG2 cis-regulatory reporter, NFI response element transcription; actives raise or lower the signal
Procedure, shortened: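 Read-out: reporter mRNA via RT-PCR plus capillary electrophoresis with fluorescence detection. Transiently transfected HepG2 (endogenous TF activity on cis promoters), 24 h compound exposure; gain or loss of signal fitted against DMSO.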

[11] = target: Peroxisome proliferator-activated receptor gamma (Homo sapiens) (UniProt P37231); experiment: ATG_PPARg_TRANS: Attagene TRANS-FACTORIAL HepG2 Assay for human Peroxisome Proliferator-activated Receptor-gamma (PPARg) (AID 2283007)
Chain of Peroxisome proliferator-activated receptor gamma (Homo sapiens) (P37231 whole entry, looked up, the tested form may be a part): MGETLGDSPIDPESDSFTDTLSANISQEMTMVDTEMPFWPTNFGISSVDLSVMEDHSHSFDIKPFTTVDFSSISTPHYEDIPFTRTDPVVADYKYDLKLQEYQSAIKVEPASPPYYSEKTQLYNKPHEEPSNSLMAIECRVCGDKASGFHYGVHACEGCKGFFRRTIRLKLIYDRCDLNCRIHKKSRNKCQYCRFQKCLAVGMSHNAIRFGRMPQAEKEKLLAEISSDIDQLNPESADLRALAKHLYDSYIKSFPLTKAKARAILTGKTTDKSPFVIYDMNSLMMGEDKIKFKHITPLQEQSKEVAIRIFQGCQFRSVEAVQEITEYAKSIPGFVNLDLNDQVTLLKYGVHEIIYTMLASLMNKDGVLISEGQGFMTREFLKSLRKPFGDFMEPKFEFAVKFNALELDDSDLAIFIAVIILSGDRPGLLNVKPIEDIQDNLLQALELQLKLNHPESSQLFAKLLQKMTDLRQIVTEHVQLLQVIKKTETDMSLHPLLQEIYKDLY
Procedure, shortened: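 Chimeric NR-Gal4 transactivation is measured in transiently transfected HepG2 cells by reporter mRNA induction at 24 h. Detection uses RT-PCR with fluorescent labelling and capillary electrophoresis; DMSO defines baseline.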

[12] = target: Nuclear receptor subfamily 1 group I member 2 (Homo sapiens) (UniProt O75469); experiment: ATG_PXR_TRANS: Attagene TRANS-FACTORIAL HepG2 Assay for human Pregnane X Receptor (PXR) (AID 2283008)
Chain of Nuclear receptor subfamily 1 group I member 2 (Homo sapiens) (O75469 whole entry, looked up, the tested form may be a part): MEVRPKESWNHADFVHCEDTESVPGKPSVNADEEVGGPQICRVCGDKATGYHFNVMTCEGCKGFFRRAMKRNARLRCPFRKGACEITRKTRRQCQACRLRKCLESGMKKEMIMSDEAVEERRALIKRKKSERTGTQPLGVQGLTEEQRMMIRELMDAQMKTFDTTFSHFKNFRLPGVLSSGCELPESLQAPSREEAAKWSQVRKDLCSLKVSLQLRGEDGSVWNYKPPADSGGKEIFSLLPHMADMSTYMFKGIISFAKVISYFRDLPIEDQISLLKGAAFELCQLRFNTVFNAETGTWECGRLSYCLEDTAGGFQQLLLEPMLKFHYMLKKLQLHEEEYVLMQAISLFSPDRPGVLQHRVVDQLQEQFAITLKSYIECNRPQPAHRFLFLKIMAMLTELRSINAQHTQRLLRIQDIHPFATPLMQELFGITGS
Procedure, shortened: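 HepG2 transfected (FuGene 6) with GAL4-UAS reporter units + PXR-Gal4 chimera; dosed 24 h. Total RNA → oligo(dT) RT → PCR → 6-FAM primer extension → HpaI cut → CE. Gain-of-signal vs DMSO.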

[13] = target: Retinoic acid receptor RXR-alpha (Homo sapiens) (UniProt P19793); experiment: ATG_RXRa_TRANS: Attagene TRANS-FACTORIAL HepG2 Assay for human Retinoid X Receptor alpha (RXRa) (AID 2283012)
Chain of Retinoic acid receptor RXR-alpha (Homo sapiens) (P19793 whole entry, looked up, the tested form may be a part): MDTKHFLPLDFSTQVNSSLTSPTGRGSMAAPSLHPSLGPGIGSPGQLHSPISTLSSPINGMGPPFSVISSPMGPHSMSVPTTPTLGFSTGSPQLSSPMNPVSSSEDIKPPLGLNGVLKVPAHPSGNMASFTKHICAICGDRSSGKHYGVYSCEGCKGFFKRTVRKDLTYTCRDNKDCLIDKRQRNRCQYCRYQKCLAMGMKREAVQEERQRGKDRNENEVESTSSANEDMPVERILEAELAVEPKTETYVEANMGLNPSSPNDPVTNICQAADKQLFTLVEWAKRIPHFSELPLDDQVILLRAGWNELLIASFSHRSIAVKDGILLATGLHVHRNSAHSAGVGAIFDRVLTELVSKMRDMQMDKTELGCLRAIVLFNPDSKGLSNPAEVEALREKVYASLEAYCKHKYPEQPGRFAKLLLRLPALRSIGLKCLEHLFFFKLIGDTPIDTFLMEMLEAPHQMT
Procedure, shortened: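 Chimeric NR-GAL4 trans-activation in HepG2, 24 h treatment; reporter transcripts quantified by fluorescence on capillary electrophoresis, analysed for upward change from DMSO.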

[14] = target: human Retinoid X Receptor beta (RXRb), RXRB (gene 6257) (UniProt P28702); experiment: ATG_RXRb_TRANS: Attagene TRANS-FACTORIAL HepG2 Assay for human Retinoid X Receptor beta (RXRb) (AID 2283013)
Chain of human Retinoid X Receptor beta (RXRb), RXRB (gene 6257) (P28702 whole entry, looked up, the tested form may be a part): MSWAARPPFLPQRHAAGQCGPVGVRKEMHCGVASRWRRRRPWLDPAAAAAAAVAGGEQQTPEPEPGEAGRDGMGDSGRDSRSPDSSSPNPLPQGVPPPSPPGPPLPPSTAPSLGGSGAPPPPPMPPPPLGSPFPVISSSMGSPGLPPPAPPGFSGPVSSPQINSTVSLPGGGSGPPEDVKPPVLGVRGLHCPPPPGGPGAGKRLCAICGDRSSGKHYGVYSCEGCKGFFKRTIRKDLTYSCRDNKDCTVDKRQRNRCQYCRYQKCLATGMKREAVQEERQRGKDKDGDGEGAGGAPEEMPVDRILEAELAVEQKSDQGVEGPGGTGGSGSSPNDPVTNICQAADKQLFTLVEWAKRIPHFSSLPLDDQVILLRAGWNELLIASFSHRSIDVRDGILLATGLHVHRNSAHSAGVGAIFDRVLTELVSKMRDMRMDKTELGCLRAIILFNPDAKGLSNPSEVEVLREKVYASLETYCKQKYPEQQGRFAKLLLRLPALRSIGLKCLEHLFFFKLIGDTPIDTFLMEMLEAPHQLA
Procedure, shortened: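 After a 24 h incubation with test chemical, transfected HepG2 cells carrying NR-Gal4 fusions and GAL4-UAS reporter transcription units yield RNA whose reporter cDNA is FAM-labelled, HpaI-cut and sized by capillary electrophoresis; increases over DMSO are scored.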

[15] = target: Cellular tumor antigen p53 (Homo sapiens) (UniProt P04637); experiment: TOX21_p53_BLA_p3_ratio: Tox21 HCT-116 p53 Agonism Beta-lactamase Assay, Ratio, Phase 3 (AID 2283596)
Chain of Cellular tumor antigen p53 (Homo sapiens) (P04637 whole entry, looked up): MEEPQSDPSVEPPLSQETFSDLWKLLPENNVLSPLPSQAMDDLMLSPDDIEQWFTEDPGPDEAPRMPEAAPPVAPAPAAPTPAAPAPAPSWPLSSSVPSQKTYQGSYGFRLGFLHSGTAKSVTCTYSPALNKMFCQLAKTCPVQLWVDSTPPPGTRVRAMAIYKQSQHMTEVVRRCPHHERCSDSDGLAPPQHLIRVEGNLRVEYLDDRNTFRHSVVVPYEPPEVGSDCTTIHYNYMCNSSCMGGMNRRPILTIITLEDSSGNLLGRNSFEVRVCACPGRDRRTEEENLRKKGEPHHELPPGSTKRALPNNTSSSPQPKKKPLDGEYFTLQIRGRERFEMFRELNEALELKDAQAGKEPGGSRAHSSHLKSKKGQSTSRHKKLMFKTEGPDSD
Procedure, shortened: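 Cells were seeded at 4000/well, rested 5 h at 37C, then dosed with DMSO compound solutions (217-fold dilution) for 16 h. CCF4-AM substrate was loaded for 2 h at room temperature, and the 460/530 nm emission ratio was fitted for gain of signal versus DMSO.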

[16] = target: Cellular tumor antigen p53 (Homo sapiens) (UniProt P04637); experiment: TOX21_p53_BLA_p5_ratio: Tox21 HCT-116 p53 Agonism Beta-lactamase Assay, Ratio, Phase 5 (AID 2283599)
Procedure, shortened: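 Beta-lactamase reporter ratio (blue 460 nm over green 530 nm, 405 nm excitation) after 2 h CCF4-AM loading, in HCT-116 cells exposed 16 h at 37 C to compounds pinned at 217-fold dilution. Increases relative to DMSO baseline scored.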

[17] = target: Cellular tumor antigen p53 (Homo sapiens) (UniProt P04637); experiment: TOX21_p53_BLA_p4_ratio: Tox21 HCT-116 p53 Agonism Beta-lactamase Assay, Ratio, Phase 4 (AID 2283601)
Procedure, shortened: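 Signal is the blue/green (460nm/530nm) ratio of cleaved versus uncleaved CCF4-AM substrate, read after 2 h substrate loading. Cells were HCT116 carrying the p53-responsive beta-lactamase reporter, dosed 16 h at 37C, 5% CO2; CellTiter-Glo measured in parallel.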

[18] = ATG_FoxO_CIS: Attagene CIS-FACTORIAL HepG2 Assay for human Forkhead box O (FoxO) (AID 2282943; active = hit-call score of the fitted dose curve at least 0.9, where 1 is the maximum; inactive = score below 0.9); settings: HepG2 Attagene cis-reporter, FoxO element, mRNA; actives raise or lower the signal
Procedure, shortened: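 HepG2, transient MRTU transfection (cis element, endogenous TFs). Dose 24 h. TriZol RNA → oligo(dT) RT → PCR → 6-FAM primer extension → HpaI cut → CE. Gain/loss vs DMSO.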

[19] = ATG_PBREM_CIS: Attagene CIS-FACTORIAL HepG2 Assay for human Phenobarbital-responsive Enhancer Module (PBREM) (AID 2282955; active = hit-call score of the fitted dose curve at least 0.9, where 1 is the maximum; inactive = score below 0.9); settings: HepG2 PBREM cis-reporter, Attagene multiplexed transcription; actives raise or lower the signal
Procedure, shortened: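 Multiplexed cis-reporter readout in human hepatoma HepG2 cells; PBREM-regulated transcript quantified after 24 h exposure by fluorescent RT-PCR fragment analysis. Signal changes up or down fitted relative to DMSO.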

[20] = ATG_M_06_TRANS: Attagene TRANS-FACTORIAL HepG2 Assay for M06 Transcription Factor (Internal Marker) (AID 2282983); settings: HepG2 Attagene TRANS M06 internal marker reporter;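 note: reporter transcript level by RT-PCR then capillary electrophoresis fluorescence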
Procedure, shortened: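 mRNA levels of a reporter transcript, quantified as FAM fluorescence on capillary electrophoresis, served as readout. HepG2 cells expressing exogenous GAL4-chimera reporter constructs were exposed for 24 h. Gain of signal over DMSO was evaluated.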

Measured: AC50

CC(C)(C)C(=O)CCl
active: [2] 45.2 µM | [11] 25.7 µM
not listed: [18] | [19] | [20]
inactive: all other assays above

C=CCN(CC=C)C(=O)C(Cl)Cl
not listed: [2] | [8] | [9] | [14] | [20]
inactive: all other assays above

Nc1ccccc1C(=O)OCCc1ccccc1
active: [19] 21.3 µM | [11] 24.9 µM | [12] 19.2 µM | [14] 33.4 µM
not listed: [1] | [4] | [7] | [18]
inactive: all other assays above

[N-]=[N+]=CC(=O)OC[C@H](N)C(=O)O
inactive: [18] | [5] | [6] | [7] | [20] | [9] | [15] | [16] | [17]

CCOP(=O)(OCC)OCC
not listed: [2] | [20]
inactive: all other assays above
